Source: PubChem BioAssay (NCATS)
Results filed as inconclusive are left out. Where a call stands in place of a potency, no number is given. The source holds several records for some structures; these can differ, active in one and inactive in another. Activity calls are given as the source filed them. Unless noted, calls follow the shape of the dose curve; as a rule, active = well fitted curve in the direction sought with a large enough effect; inconclusive = small, poorly fitted or top-dose-only effect, or another doubt; inactive = no such curve, though single readings can be large; an effect the other way counts as inactive or inconclusive.

How the values were obtained:
[1] = biological target: Flap endonuclease 1 (Homo sapiens) (UniProt P39748); experiment: qHTS Validation Assay for the Inhibitors of Human Flap endonuclease 1 (FEN1) (AID 488816); also: potency is read from the fitted curve at half-maximal effect
Summary of the method: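 qHTS format: compounds and 10 nM FEN1 incubated 15 min at room temperature before adding 50 nM substrate. Cleavage followed by reads at 0 and 15 min; normalized data fitted to a four-parameter Hill curve.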

[2] = biological target: M-phase phosphoprotein 8 (Homo sapiens) (UniProt Q99549); experiment: qHTS Validation Assay for Inhibitors for MPP8 Chromodomain Interactions with Methylated Histone Tails (AID 488949); also: nearly all actives have a fitted effect of over 55% in size; also: potency is read from the fitted curve at half-maximal effect
M-phase phosphoprotein 8 (Homo sapiens), sequence (Q99549 whole entry, looked up): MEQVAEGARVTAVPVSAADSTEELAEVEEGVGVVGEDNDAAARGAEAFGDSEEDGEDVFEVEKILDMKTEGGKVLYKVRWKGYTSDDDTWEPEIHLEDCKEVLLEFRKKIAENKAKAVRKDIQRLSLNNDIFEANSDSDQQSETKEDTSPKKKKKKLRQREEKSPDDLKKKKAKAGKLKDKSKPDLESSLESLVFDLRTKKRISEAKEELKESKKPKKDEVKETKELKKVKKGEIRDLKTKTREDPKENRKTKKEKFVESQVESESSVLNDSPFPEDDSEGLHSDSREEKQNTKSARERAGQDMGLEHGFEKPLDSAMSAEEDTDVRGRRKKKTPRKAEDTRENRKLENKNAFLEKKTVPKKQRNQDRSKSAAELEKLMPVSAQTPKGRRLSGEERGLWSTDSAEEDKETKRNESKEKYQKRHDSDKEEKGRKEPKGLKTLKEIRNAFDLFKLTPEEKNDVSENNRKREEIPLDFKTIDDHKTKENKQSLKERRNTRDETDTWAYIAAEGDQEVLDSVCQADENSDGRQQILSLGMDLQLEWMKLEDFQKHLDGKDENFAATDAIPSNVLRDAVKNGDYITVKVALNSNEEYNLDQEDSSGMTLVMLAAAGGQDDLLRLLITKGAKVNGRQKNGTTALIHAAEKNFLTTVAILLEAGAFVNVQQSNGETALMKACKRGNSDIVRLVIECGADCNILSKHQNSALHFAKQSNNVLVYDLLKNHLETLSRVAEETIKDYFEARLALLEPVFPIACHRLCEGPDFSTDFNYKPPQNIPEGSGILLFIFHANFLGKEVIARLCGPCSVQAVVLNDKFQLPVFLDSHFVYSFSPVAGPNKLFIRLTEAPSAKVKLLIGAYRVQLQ
Summary of the method: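 AlphaScreen read-out: streptavidin donor and nickel chelate acceptor beads (final 10 ug/mL), 30 min in the dark at RT. Complex of 50 nM MPP8 and 50 nM b-H3(1-18)K9me3 peptide had been exposed to compounds for 30 min beforehand.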

[3] = biological target: Methanococcus maripaludis chaperonin (MmCpn) (UniProt Q6LX38); experiment: High-Throughput Screening for Modulators of Cytosolic Chaperonin Activity: MmCpn Primary Screen (AID 488978);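 also: 50 nM MmCpn enzyme hydrolysing 30 µM ATP at 37 °C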
Summary of the method: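 ADP formation read by HTRF Transcreener, 665/590 nm emission after 320 nm excitation. Enzyme: archaeal chaperonin at 50 nM final; substrate ATP 30 uM final; 10 min, 37C, after 5 min compound preincubation at RT.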

[4] = biological target: Transient receptor potential cation channel subfamily V member 1 (Homo sapiens) (UniProt Q8NER1); experiment: HTS Assay for Compounds that Act as Enhancers of the Vanilloid Receptor 1 (AID 488979)
Transient receptor potential cation channel subfamily V member 1 (Homo sapiens), sequence (Q8NER1 whole entry, looked up): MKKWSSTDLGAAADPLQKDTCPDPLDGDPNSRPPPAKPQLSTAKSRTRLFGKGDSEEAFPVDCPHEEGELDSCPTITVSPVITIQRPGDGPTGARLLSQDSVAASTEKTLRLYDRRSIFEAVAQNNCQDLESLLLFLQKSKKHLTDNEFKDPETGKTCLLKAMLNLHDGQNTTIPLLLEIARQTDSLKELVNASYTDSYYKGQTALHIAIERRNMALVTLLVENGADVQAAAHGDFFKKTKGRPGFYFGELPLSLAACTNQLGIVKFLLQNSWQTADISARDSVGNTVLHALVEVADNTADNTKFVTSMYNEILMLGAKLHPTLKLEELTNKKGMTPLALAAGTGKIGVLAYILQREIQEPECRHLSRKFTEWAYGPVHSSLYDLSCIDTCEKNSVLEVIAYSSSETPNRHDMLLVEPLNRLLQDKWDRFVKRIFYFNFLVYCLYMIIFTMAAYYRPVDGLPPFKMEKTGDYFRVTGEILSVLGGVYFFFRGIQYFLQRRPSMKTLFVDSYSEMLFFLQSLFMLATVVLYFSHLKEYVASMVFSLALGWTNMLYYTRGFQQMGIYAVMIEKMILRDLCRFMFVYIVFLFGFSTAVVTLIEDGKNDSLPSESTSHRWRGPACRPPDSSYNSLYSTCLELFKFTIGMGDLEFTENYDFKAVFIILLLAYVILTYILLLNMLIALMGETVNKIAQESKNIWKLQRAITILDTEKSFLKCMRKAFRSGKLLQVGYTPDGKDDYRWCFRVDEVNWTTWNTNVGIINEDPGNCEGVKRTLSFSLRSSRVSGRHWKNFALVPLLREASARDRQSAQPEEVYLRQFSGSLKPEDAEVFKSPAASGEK
Summary of the method: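 Calcium influx kinetics via Fluo-8 (480/520 nm) in TRPV1-expressing cells, 2000/well cultured overnight at 35.5C. Compound-alone read 3 min (agonist phase), followed by EC20 capsaicin challenge for 2 min (enhancer phase).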

[5] = biological target: Thyrotropin receptor (Homo sapiens) (UniProt P16473); experiment: qHTS Assay for Antagonists of the Thyroid Stimulating Hormone Receptor (AID 488980); also: series mostly up to about 58 µM
Thyrotropin receptor (Homo sapiens), sequence (P16473 whole entry, looked up): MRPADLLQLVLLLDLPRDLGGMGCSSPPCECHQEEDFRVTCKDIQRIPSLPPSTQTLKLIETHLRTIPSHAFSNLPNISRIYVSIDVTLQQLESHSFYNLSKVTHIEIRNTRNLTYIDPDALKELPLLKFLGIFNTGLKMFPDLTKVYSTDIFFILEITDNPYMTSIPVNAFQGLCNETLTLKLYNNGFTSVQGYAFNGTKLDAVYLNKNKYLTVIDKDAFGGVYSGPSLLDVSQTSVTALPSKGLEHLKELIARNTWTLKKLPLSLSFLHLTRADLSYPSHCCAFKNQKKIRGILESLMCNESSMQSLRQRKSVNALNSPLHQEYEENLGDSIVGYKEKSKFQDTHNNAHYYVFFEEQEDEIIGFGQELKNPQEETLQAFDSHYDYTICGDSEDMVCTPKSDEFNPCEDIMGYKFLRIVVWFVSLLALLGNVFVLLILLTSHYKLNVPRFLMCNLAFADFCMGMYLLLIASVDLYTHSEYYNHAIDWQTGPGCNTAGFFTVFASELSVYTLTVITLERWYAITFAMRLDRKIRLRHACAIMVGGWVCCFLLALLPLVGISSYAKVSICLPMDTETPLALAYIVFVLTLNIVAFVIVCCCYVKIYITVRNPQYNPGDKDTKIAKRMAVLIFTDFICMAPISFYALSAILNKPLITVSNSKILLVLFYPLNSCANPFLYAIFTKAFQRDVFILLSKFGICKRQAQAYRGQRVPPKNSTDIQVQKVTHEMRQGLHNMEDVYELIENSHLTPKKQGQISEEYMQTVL
Summary of the method: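 TSHR-HEK293 cells; 70 uM RO 20-1724 PDE inhibitor; compound + EC80 TSH (4 nM final); anti-cAMP cryptate antibody/cAMP-d2 in lysis buffer, 30 min RT; HTRF 665/620 nm read.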

[6] = biological target: D(1A) dopamine receptor (Homo sapiens) (UniProt P21728); experiment: HTS Assay for Allosteric Agonists of the Human D1 Dopamine Receptor: Primary Screen for Agonists (AID 488981); also: potency is read from the fitted curve at half-maximal effect
Summary of the method: (§1)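 Calcium flux in an inducible, force-coupled HEK293 Trex D1 line (overnight at 30 C): agonist mode is the 180 s kinetic read after compound; potentiator mode is the following 180 s read after dopamine at EC20.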

[7] = biological target: D(1A) dopamine receptor (Homo sapiens) (UniProt P21728); experiment: HTS Assay for Allosteric Agonists of the Human D1 Dopamine Receptor: Primary Screen for Potentiators (AID 488982); also: potency is read from the fitted curve at half-maximal effect
Summary of the method: as §1

[8] = biological target: D(1A) dopamine receptor (Homo sapiens) (UniProt P21728); experiment: HTS Assay for Allosteric Agonists of the Human D1 Dopamine Receptor: Primary Screen for Antagonists (AID 488983);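 also: calcium flux response to an EC80 dopamine challenge measured with no-wash dye; nearly all actives have a fitted effect of over 65% in size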
Summary of the method: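 Kinetic fluorescence at 1 cycle/sec tracked intracellular calcium in force-coupled, tetracycline-inducible HEK293 T-REx D1 cells. Loss of response to an EC80 dopamine dose, given 180 s after compound, marked antagonists.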

[9] = Validation screen for small molecules that induce genotoxicity in human embryonic kidney (HEK293T) cells expressing luciferase-tagged ELG1 (AID 493106)
Summary of the method: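 Cells were dispensed at 2,000 per well, then 23 nL compound or DMSO was pinned in. After 16 hr at 37 °C and 5% CO2, ONE-Glo reagent was added. Luciferase activity was measured following 30 min at room temperature.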

[10] = biological target: ATPase family AAA domain-containing protein 5 (Homo sapiens) (UniProt Q96QE3); experiment: Validation screen for small molecules that inhibit ELG1-dependent DNA repair in human embryonic kidney (HEK293T) cells expressing luciferase-tagged ELG1 (AID 493107); also: nearly all actives have a fitted effect of over 70% in size; also: potency is read from the fitted curve at half-maximal effect
ATPase family AAA domain-containing protein 5 (Homo sapiens), sequence (Q96QE3 whole entry, looked up, the tested form may be a part): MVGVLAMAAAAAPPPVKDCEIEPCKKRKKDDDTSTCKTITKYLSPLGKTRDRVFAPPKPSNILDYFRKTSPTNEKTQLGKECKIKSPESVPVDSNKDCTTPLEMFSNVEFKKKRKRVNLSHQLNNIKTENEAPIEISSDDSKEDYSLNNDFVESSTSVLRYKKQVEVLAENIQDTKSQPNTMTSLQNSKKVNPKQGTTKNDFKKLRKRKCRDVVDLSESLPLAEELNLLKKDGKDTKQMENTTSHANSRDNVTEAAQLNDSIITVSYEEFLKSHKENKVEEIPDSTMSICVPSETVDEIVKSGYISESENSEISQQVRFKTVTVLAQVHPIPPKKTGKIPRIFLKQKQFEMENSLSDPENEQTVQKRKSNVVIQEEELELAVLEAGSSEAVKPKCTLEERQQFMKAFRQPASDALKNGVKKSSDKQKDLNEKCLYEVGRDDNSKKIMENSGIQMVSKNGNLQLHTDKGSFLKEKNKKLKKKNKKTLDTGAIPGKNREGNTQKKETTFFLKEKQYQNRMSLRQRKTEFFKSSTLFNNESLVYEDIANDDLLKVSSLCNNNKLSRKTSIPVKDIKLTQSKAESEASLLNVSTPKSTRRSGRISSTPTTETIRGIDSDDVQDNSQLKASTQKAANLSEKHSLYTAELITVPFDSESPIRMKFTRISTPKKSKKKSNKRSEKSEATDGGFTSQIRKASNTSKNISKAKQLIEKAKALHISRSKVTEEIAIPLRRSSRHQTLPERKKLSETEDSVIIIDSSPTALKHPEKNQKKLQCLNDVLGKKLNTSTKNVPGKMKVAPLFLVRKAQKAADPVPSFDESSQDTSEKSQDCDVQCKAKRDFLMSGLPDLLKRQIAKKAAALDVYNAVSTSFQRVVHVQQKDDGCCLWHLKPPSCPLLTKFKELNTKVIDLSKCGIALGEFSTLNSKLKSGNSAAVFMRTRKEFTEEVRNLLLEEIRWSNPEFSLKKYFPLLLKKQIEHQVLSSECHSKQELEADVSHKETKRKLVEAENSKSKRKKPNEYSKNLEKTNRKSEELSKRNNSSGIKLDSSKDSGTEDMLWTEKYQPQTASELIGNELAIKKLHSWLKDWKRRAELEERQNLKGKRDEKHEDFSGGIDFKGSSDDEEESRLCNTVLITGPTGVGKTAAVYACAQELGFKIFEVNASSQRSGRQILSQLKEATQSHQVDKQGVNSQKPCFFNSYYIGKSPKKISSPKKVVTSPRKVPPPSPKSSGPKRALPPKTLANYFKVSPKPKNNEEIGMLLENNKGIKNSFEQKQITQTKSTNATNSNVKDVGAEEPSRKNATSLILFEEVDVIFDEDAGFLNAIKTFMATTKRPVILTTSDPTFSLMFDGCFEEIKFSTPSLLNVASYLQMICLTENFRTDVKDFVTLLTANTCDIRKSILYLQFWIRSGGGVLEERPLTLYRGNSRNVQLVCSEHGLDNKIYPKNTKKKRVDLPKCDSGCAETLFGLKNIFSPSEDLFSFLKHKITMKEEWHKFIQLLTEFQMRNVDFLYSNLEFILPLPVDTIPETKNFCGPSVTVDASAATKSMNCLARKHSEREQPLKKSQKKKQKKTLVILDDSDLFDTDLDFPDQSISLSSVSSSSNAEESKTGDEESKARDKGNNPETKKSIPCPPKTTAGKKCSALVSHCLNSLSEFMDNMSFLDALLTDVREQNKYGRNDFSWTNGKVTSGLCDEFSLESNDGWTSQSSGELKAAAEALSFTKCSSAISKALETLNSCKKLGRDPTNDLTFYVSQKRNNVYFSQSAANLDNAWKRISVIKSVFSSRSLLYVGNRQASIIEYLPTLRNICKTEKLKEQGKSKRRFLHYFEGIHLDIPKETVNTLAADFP
Summary of the method: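 Cells are dispensed in 1536-well format, then 5-fluorouridine and compound are pinned in. After a 16 hr incubation at 37 °C and 5% CO2, ONE-Glo is added and luciferase measured on a CCD imager.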

[11] = biological target: Thyrotropin-releasing hormone receptor (Homo sapiens) (UniProt P34981); experiment: qHTS for Small Molecule Agonists and Allosteric Enhancers of Human TRH Receptor: Validation Screen for Agonists (AID 493127;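 active = calcium activation more than 3 SD above the typical response in the agonist read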;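 also: intracellular calcium rise by fluo-8 fluorescence before TRH EC20 addition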); conditions: TRH receptor agonist cell assay; at 2 µM; stronger effect = higher value
Thyrotropin-releasing hormone receptor (Homo sapiens), sequence (P34981 whole entry, looked up): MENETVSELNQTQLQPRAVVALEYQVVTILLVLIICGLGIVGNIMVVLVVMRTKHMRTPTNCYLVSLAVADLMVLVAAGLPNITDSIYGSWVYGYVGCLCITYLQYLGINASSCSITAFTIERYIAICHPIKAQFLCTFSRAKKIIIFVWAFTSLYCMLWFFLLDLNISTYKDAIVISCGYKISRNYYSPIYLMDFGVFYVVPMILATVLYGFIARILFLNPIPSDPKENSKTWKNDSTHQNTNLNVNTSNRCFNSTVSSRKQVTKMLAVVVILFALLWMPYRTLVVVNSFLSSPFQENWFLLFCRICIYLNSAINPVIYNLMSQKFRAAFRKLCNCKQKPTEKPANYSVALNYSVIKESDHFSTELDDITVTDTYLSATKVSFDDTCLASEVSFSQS
Summary of the method: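 Compounds are added by online pintool to dye-loaded TRHR cells while fluorescence is recorded every second. A rise in calcium signal during the agonist read marks activation; a later 10 nM TRH addition (EC20) serves the separate enhancer mode.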

[12] = Nrf2 qHTS screen for inhibitors: Validation (AID 493153; active = well fitted inhibition curve with a large enough effect in the main read-out, with a control signal flat, not every such curve was filed as active); conditions: Potency: luciferase luminescence; viability change: measured here: cytotoxicity max response
Summary of the method: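 A549 ARE_Fluc, 5% FBS OPTI-MEM; cpd titration, 18-24 h, 37°C/5% CO2. Read 1: CellTiter-Fluor (Ex 405/Em 525), cytotox. Read 2: luciferase lum, Nrf2 activity.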

[13] = biological target: Galactokinase (Homo sapiens) (UniProt P51570); experiment: qHTS Validation Assay for Inhibitors of Human Galactokinase (GALK) (AID 493189)
Summary of the method: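 Luminescence from leftover ATP (Kinase-Glo Plus, 10 min) served as read-out after a 1 h room-temperature reaction of 5 nM GALK, 100 uM galactose and 35 uM ATP at pH8.0.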

[14] = Validation screen for small molecules that induce DNA re-replication in SW480 colon adenocarcinoma cells (AID 504364)
Summary of the method: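 Image-based qHTS: compounds were incubated with SW480 cells for 48 hr, nuclei stained with Hoechst, and per-nucleus fluorescence intensity scanned to flag cells with excess DNA content.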

[15] = biological target: Peptidyl-prolyl cis-trans isomerase NIMA-interacting 1 (Homo sapiens) (UniProt Q13526); experiment: qHTS Validation Assay to Find Inhibitors of Pin1 (AID 504536; active = well fitted inhibition curve with a large enough effect in the polarisation, with a control signal flat, not every such curve was filed as active; the % refers to the polarisation)
Peptidyl-prolyl cis-trans isomerase NIMA-interacting 1 (Homo sapiens), sequence (Q13526 whole entry, looked up): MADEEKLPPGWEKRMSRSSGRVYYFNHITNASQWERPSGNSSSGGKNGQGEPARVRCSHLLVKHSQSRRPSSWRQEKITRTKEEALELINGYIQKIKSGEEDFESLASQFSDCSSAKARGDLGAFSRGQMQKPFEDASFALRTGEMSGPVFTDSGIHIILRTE
Summary of the method: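 Fluorescence polarization competition: compounds (titration) displace HiFluor-488-labeled Pin1-1b peptide from Pin1 (0.3 uM final) in pH 7.5 HEPES buffer with DTT, 10 min at room temperature; %Activity normalized to no-enzyme wells, curves fitted.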

[16] = biological target: Phosphoglycerate kinase, glycosomal (Trypanosoma brucei brucei) (UniProt P07378); experiment: qHTS Validation Assay to Find Inhibitors of Phosphoglycerate Kinase (AID 504547)
Summary of the method: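 Luminescence end-point (Kinase-Glo Plus, 10 min) after a 60 min room-temperature coupled reaction. GAPDH at 100nM final supplies 1,3-BPG to PGK. Buffer: 100mM TEA pH 7.6, 5mM MgCl2, 0.01% Tween-20. Wells lacking PGK served as controls.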

[17] = qHTS for Inhibitors of Cell Surface uPA Generation: Validation Assay (AID 493164);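 also: RAW 264.7 macrophage cells exposed to compound for 18 h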
Summary of the method: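 ATP-Lite luminescence read-out: ATP remains high when uPA activity-dependent LF translocation into the cytoplasm is blocked. RAW 264.7 cells, 18 h compound exposure at 37 C; 7-point titration, 2.45 nM to 38.3 uM final.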

[18] = biological target: Chromobox protein homolog 1 (Homo sapiens) (UniProt P83916); experiment: qHTS Validation Assay for Inhibitors of HP1-beta Chromodomain Interactions with Methylated Histone Tails (AID 488953); also: nearly all actives have a fitted effect of over 50% in size; also: potency is read from the fitted curve at half-maximal effect
Chromobox protein homolog 1 (Homo sapiens), sequence (P83916 whole entry, looked up): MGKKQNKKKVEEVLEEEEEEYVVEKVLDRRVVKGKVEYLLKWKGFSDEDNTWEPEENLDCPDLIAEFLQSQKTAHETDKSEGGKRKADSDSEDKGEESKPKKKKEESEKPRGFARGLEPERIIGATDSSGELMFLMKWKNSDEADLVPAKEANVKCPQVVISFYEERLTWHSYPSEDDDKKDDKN
Summary of the method: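 Disruption of preformed HP1-beta:H3K9me3 peptide complexes (both 50 nM, PBS pH 7.4 with 0.01% Tween-20) is measured by AlphaScreen after 30 min compound exposure at room temperature, using streptavidin donor and nickel chelate acceptor beads at 10 ug/mL final.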

| SMILES | Potency [1] | Potency [2] | outcome [3] | outcome [4] | outcome [5] | Potency [6] | Potency [7] | Potency [8] | Potency [9] | Potency [10] | activation [11] | Potency [12] | viability change [12] [%] | outcome [13] | Potency [14] | Potency [15] | Potency [16] | outcome [17] | Potency [18] |
| --- | --- | --- | --- | --- | --- | --- | --- | --- | --- | --- | --- | --- | --- | --- | --- | --- | --- | --- | --- |
| COC(=O)N1CCN(C(=O)Cc2ccc(Cl)c(Cl)c2)C(CN2CCCC2)C1 (stereo unspecified) | inactive | inactive | inactive | inactive | inactive | inactive | inactive | inactive | inactive | inactive | 0.875% (inactive) | inactive | 0.492 | inactive | inactive | inactive | inactive |  |  |
| N[C@@H](CCl)C(=O)O | inactive | inactive | inactive | inactive | inactive | inactive | inactive | inactive | inactive | inactive | 1.31% (inactive) | inactive | 4.83 | inactive | inactive | inactive | inactive | inactive |  |
| C[N+]1(C)CCc2cc3c(cc2[C@H]1[C@@H]1OC(=O)c2c1ccc1c2OCO1)OCO3 | inactive | inactive | inactive |  |  | inactive | inactive | inactive | inactive | inactive |  | inactive | -0.563 |  |  | inactive | inactive |  | inactive |
| Cc1cc([C@@H]2CCCN2C)on1 | inactive | inactive | inactive |  |  | inactive |  | inactive | inactive |  |  | inactive | 4.53 |  |  | inactive | inactive | inactive | inactive |
| CNc1ccc2oc(C[C@H]3O[C@@]4(CC[C@H]3C)O[C@H]([C@H](C)C(=O)c3ccc[nH]3)[C@H](C)C[C@H]4C)nc2c1C(=O)O | inactive | inactive | inactive |  |  | 0.398 µM (active) |  |  | inactive |  | 0.125% (inactive) |  |  | inactive |  | inactive | inactive | inactive | 0.006 µM (active) |
| COc1ccc2c(c1)/C(=C/c1cnc[nH]1)C(=O)N2 | inactive | 44.7 µM (active) and inactive | inactive | inactive |  | inactive | inactive | inactive |  |  | 0.562% (inactive) |  |  | inactive |  | inactive | inactive |  | inactive |
| CN(C(=O)Cc1ccc(Cl)c(Cl)c1)C(CN1CCCC1)c1cccc(OCC(=O)O)c1 (stereo unspecified) | inactive | inactive | inactive | inactive |  | inactive |  | inactive | inactive |  | 0.25% (inactive) | inactive | -6.12 | inactive | inactive | inactive | inactive |  | inactive |
| N#CCCN | inactive | inactive | inactive |  |  | inactive | inactive | inactive | inactive |  |  | inactive | -4.25 |  |  | inactive | inactive |  | inactive |
| C[C@@H]1O[C@@H](O[C@H]2C[C@@H](O)[C@]3(CO)[C@@H]4C(CC[C@]3(O)C2)[C@@]2(O)CC[C@H]([C@@H]3COC(=O)C3)[C@@]2(C)C[C@H]4O)[C@H](O)[C@H](O)[C@H]1O (stereo partly specified) | inactive | inactive | inactive |  |  | inactive | inactive | inactive | inactive | 2.06 µM (active) |  |  |  |  |  | inactive | inactive | inactive | inactive |
| Cc1[nH]c2ccc(O)cc2c1CCN | inactive | inactive | inactive | inactive | inactive | inactive | inactive | inactive | inactive |  | 0.812% (inactive) | inactive | -7.71 | inactive | inactive | inactive | inactive | inactive |  |
| Ic1ccccc1CNC1C2CCN(CC2)C1C(c1ccccc1)c1ccccc1 (stereo unspecified) | inactive | inactive | inactive |  | inactive |  | 4.11 µM (active) |  |  | 16.4 µM (active) | 2.31% (inactive) |  |  | inactive | inactive | inactive | inactive | inactive | 44.7 µM (active) |
| N#C/C(=C/c1ccc(O)c(O)c1)C(N)=S | 2.99 µM (active) | 13.4 µM (active) | inactive |  |  | inactive | 0.517 µM (active) | inactive |  | inactive |  | inactive | 0.144 |  |  | inactive |  | inactive | 12.6 µM (active) |
| COc1ccc2[nH]cc(CCN)c2c1 | inactive | inactive | inactive | inactive |  | inactive |  | inactive |  | inactive | -2.62% (inactive) | inactive | 0.303 | inactive | inactive | inactive | inactive | inactive | inactive |
| N=C(N)c1ccc(CS(=O)(=O)F)cc1 | inactive | inactive | inactive |  |  | inactive | inactive | inactive | inactive |  |  | inactive | -1.04 |  |  | inactive | inactive | inactive | inactive |
| COc1ccc2c(c1)C13CCCCC1C(C2)N(C)CC3 (stereo unspecified) | inactive | inactive | inactive | inactive |  | inactive |  | inactive | inactive | inactive | 1.06% (inactive) | inactive | 4.34 | inactive | inactive | inactive | inactive |  | inactive |
| COc1ccc(CNC(=O)/C=C/c2ccc3[nH]cc(CCN(C)C)c3c2)cc1 | inactive | inactive | inactive | inactive |  | inactive | inactive | inactive |  |  | -0.312% (inactive) | inactive | -0.218 | inactive | inactive | inactive | inactive | inactive | inactive |
| CC(=O)NBr | inactive | inactive | inactive | inactive |  | inactive | inactive | inactive |  |  | -0.0625% (inactive) | inactive | 1.41 | inactive | inactive | inactive | inactive | inactive | inactive |
